Experimental data taken from PubChem BioAssay AID624483 (NMMLSC, 2012).
Out of some 360,000 compounds screened, about 11,000 (3.1%) were called active. Another 2% or so got no clear call; they are omitted. The entries come from a sample that favours actives as a whole. Unmarked numbers belong to inactive results. No stated cut-off is given here; in the data, active means fluorescence intensity above about 16000; inconclusive means no clear call, values can overlap the other calls; inactive means below that.

Assay: compound fluorescence in toxin protease inhibitor counterscreen, primary screen, artefact control for toxin protease inhibitor project, biochemical, multiplex microsphere, HTS (AID 624483)
Conditions: compound autofluorescence counterscreen, microsphere flow cytometry; hits give high values

| SMILES | fluorescence intensity |
| --- | --- |
| CCCc1cc(=O)oc2c(C)c(OCC(=O)Nc3ccccn3)ccc12 | 4420 |
| CC1(C(=O)NCc2cccc3ccccc23)CCN1Cc1ccc(-c2ccccc2)o1 (stereo not drawn) | 3560 |
| CCCCCCN1CCN(C2CN(Cc3cn(Cc4ccc(F)cc4)nn3)S(=O)(=O)C2)CC1 (stereo not drawn) | 6160 |
| CC(=O)Nc1cccc(-c2ccnc3c2CC(C)(C(=O)NCc2ccccc2)O3)c1 (stereo not drawn) | 3920 |
| O=C(Nc1ccc(N2CCN(C(=O)c3ccccc3)CC2)c(Cl)c1)c1ncn[nH]1 | 4940 |
| Cc1cc(C)c(C)c(S(=O)(=O)Nc2cccnc2)c1C | 6330 |
| COc1ccc(OC)c(CN2C(=O)CCC2(C)C(=O)NC2CCCCCC2)c1 (stereo not drawn) | 23000 (active) |
| CCCSc1nsc(N)n1 | 17300 (active) |
| Cc1ccn2c(=O)nc(SCC(=O)NCc3ccc(F)cc3)nc2c1 | 16300 (active) |
| CC(=O)Nc1ccc(-c2ccnc3c2CC(C(=O)NC(C)C)O3)cc1 (stereo not drawn) | 3750 |
| CCOc1ccc(CNC(=O)C2CCCN(c3nnc(C)c4c(C)n(-c5ccccc5)nc34)C2)cc1 (stereo not drawn) | 9860 |
| CN(Cc1ccccc1)C(=O)C(=O)c1cn(CC(=O)N2CCCC2)c2ccccc12 | 5870 |
| COC(C[C@@H](O)[C@H](C)[C@H](O)COCc1ccccc1)OC | 4260 |
| Clc1ccc(CSc2nnc3c(n2)[nH]c2ccccc23)cc1 | 3690 |
| CCOC(=O)N1CCN(C(=O)c2cn(C)c3ccc(S(=O)(=O)N4CCCC4)cc3c2=O)CC1 | 19900 (active) |
| O=C(CC(c1ccccc1)c1ccccc1)NCC(O)c1ccc([N+](=O)[O-])cc1 (stereo not drawn) | 3190 |
| CCN1C(=O)[C@H]2[C@@H](c3ccc(C(F)(F)F)cc3)N[C@]3(CCCN(Cc4ccc(Br)cc4)C3=O)[C@H]2C1=O | 3620 |
| CC(C)COc1ccc(C(=O)NNC(=O)CCC(=O)c2cccs2)cc1 | 4110 |
| CCOC(=O)C1=C(CSc2nccn2C)NC(=O)NC1c1ccc(OC)cc1 (stereo not drawn) | 24300 (active) |
| COC(=O)c1ccc2nc(-c3ccc(C)cc3)c(Cc3ccc(OC)cc3C)n2c1 | 7150 |
| C=C1C(=O)[C@]23C[C@H]1CCC2[C@@]1(C)C(C[C@@H]3O)[C@](C)(C(=O)O)CC[C@@H]1O (stereo partly drawn) | 4260 |
| CCOC(=O)c1ccc2c(c1)nc(C)n2CC | 2830 |
| Cc1ccc(S(=O)(=O)NCC(C)NS(C)(=O)=O)cc1 (stereo not drawn) | 17300 (active) |
| O=C(COC(=O)c1ncc(Cl)c(Cl)c1Cl)NNC(=O)c1ccccc1 | 4100 |

| SMILES | fluorescence intensity |
| --- | --- |
| C[C@H]1CN([C@@H](C)CO)C(=O)CCCn2cc(nn2)CO[C@@H]1CN(C)C(=O)Nc1ccccc1 | 2950 |
| O=c1ccc(S(=O)(=O)N2CCCC2)cn1Cc1nc(-c2ccccc2)no1 | 3920 |
| O=C(NC(c1ccc(Cl)cc1)c1cnccn1)C1CCN(Cc2ccc(Cl)cc2)CC1 (stereo not drawn) | 4620 |
| CCCCCCN1CCN(C2CN(Cc3cn(CCCCCC)nn3)S(=O)(=O)C2)CC1 (stereo not drawn) | 5850 |
| FC(F)(F)c1nnc2c3ccccc3c(Cl)nn12 | 3190 |
| Cc1ccc2nc(NCCCNC(=O)c3cnccn3)c(C#N)cc2c1 | 20100 (active) |
| CCOC(=O)N1CCN(C(c2ccnc3ccccc23)c2nnnn2-c2c(C)cccc2C)CC1 (stereo not drawn) | 5760 |
| CN(C)S(=O)(=O)N1CCN(c2ccc([N+](=O)[O-])cc2)CC1 | 4070 |
| O=C(NCCCN1CCOCC1)c1cc(-c2cccc(O)c2)on1 | 2910 |
| Cc1ccccc1C(=O)Nc1ccccc1NC(=O)c1ccccc1C | 3760 |
| CCCN1Cc2cccc(C(=O)NCc3ccccc3)c2C1=O | 16800 (active) |
| COc1ccc(-c2cc(NC(C)=O)c3ncc(-c4cc(OC)c(OC)c(OC)c4)n3c2)cn1 | 2720 |
| Cc1ccccc1S(=O)(=O)N1[C@@H](c2cccc(Cl)c2)C(C(=O)OC(C)(C)C)=CC[C@H]1c1ccc(Cl)cc1 | 4430 |
| O=S(=O)(NCc1ccccn1)c1ccc(F)cc1 | 11500 |
| Cc1ccc(S(=O)(=O)NCC(=O)N(CC(=O)NC(C)(C)C)Cc2cccs2)cc1 | 23500 (active) |
| Cc1ccc(S(=O)(=O)NCCC(=O)NCc2ccc(Cl)cc2)cc1C | 4140 |
| Cn1nnnc1SCC(=O)N1CCN(C(c2ccccc2)c2ccccc2)CC1 | 3570 |
| Nc1ncnc2c1ncn2[C@@H]1O[C@H](C(=O)N2CCCN(Cc3ccccc3F)CC2)[C@@H](O)[C@H]1O | 5460 |
| CCn1c(Cc2cccs2)nnc1SCC(=O)c1ccc(C)cc1 | 23000 (active) |
| CSc1nnc(-c2ccncc2)n1CCCN1CCCC1=O | 16700 (active) |
| CC(=O)c1ccc(-c2cnc3c(NC=O)cc(-c4cccc(NS(C)(=O)=O)c4)cn23)cc1 | 4010 |
| O=C(c1cc2nc(-c3ccccc3)cc(-c3ccccc3)n2n1)N1CCC2(CC1)OCCO2 | 2800 |
| Cc1ccc(-c2nc3ccc(Br)cn3c2Cc2ccccc2C(F)(F)F)cc1 | 5850 |
| O=C(Cc1csc(Nc2nc(=S)[nH]c3ccccc23)n1)NCCCN1CCN(c2cccc(Cl)c2)CC1 | 4240 |

| SMILES | fluorescence intensity |
| --- | --- |
| CC(=O)N(C1=NCCCS1)c1ccccc1F | 24900 (active) |
| COc1ccc(CC(N)c2csc(NC(=O)Nc3ccc(C(C)C)cc3)n2)cc1 (stereo not drawn) | 3480 |
| CC1CCN(Cc2nc(-c3ccc(Cl)cc3)no2)CC1 | 6270 |
| c1ccc2c(CNn3cnnc3)cccc2c1 | 2660 |
| COc1ccc(CCNC(=O)CN2C(=O)CCSc3ccccc32)c(OC)c1 | 4070 |
| COC(=O)c1[nH]c2ccccc2c1NS(=O)(=O)c1ccc(OC)cc1OC | 20900 (active) |
| COC(=O)C1=C(C)N(C)C(=S)NC1c1cc(OC)ccc1OC (stereo not drawn) | 4360 |
| C[C@H]([C@@H](O)[C@@H](O)[C@@H](C)C(C)(C)C)[C@H]1CC[C@H]2C3CC[C@H]4C[C@H](OS(=O)(=O)O)[C@@H](OS(=O)(=O)O)C[C@]4(C)[C@H]3CC[C@]12C (stereo partly drawn) | 4680 |
| CCOc1ccc(N(CC(=O)Nc2cccc(OC)c2)S(C)(=O)=O)cc1 | 4460 |
| CCOC(=O)Nc1ccc2c(c1)N(C(=O)CCN1CCN(CCO)CC1)c1ccccc1CC2 | 5290 |
| NNC(=O)c1ccc(COCC(F)(F)C(F)F)cc1 | 4020 |
| CC(OC(=O)c1ccc(NS(=O)(=O)c2ccc3[nH]c(=O)[nH]c3c2)cc1)C(=O)Nc1cccc(Cl)c1Cl (stereo not drawn) | 3440 |
| C/C(=N/NC(=O)c1ccncc1)c1ccc2c(c1)OCO2 | 3750 |
| NC(=O)Cn1c(=O)oc2ccccc21 | 19700 (active) |
| COc1ccc(/C=N/Nc2ncnc3sc4c(c23)CCCC4)cc1O | 1980 |
| COc1ccc(OC)c(C(=O)c2ccc(C(=O)O)cc2)c1 | 16800 (active) |
| CCOC(=O)CN1C(=O)C(=O)c2cc(C)ccc21 | 3160 |
| CC1CC(C)CN(CCCNC(=O)c2csc3c2CCCCC3)C1 (stereo not drawn) | 5260 |
| O=C(O)c1ccc(COCC(F)(F)F)cc1 | 16300 (active) |
| COC(=O)c1cc(OC)c(OC)cc1NC(=O)C1CCCO1 (stereo not drawn) | 18500 (active) |
| COc1ccc(C(=O)C(C)OC(=O)c2cccc(S(=O)(=O)Nc3c(C)n(C)n(-c4ccccc4)c3=O)c2)cc1 (stereo not drawn) | 3490 |
| CCCCNC(=O)OC1CC2CC1[C@H]1CCCCN1C2=O (stereo partly drawn) | 5740 |
| CC(=O)c1ccc(-n2nnnc2SCC(=O)N2CCN(C(=O)c3ccco3)CC2)cc1 | 2310 |
| CCc1ccc(Nc2n[n+](-c3ccccc3)c(-c3cccc(Cl)c3Cl)s2)cc1 | 4300 |

| SMILES | fluorescence intensity |
| --- | --- |
| CCOc1ccc(C(=O)Nc2cccc(SC)c2)cc1 | 2060 |
| CC(C)CC(=O)N1CCC(O)(CS(=O)(=O)Cc2ccccc2)CC1 | 10100 |
| CC(=O)c1ccc(NC(=O)Cn2c(=O)oc3ccccc32)cc1 | 3040 |
| CCCCc1cc(=O)oc2cc(C)cc(OCc3nn[nH]n3)c12 | 2630 |
| CCOc1ccc(NC(=O)CCS(=O)(=O)c2ccc3c(c2)CCCN3C(=O)CC)cc1 | 10500 |
| Cc1ccc(C)c(N2C(=O)CS/C2=N\NC(=O)c2ccccc2Cl)c1 | 9520 |
| CCc1ccc(NC(=O)C(=O)NNC(=O)c2cccs2)cc1 | 5780 |
| OC1CCCN(c2ncnc3c2nnn3Cc2c(F)cccc2Cl)C1 (stereo not drawn) | 4220 |
| Cc1ccc(S(=O)(=O)N2CCCCC2)cc1NC(=O)CCNC(=O)c1ccccc1Cl | 3400 |
| O=C(Nc1ccccc1C(=O)N1CCCCCC1)c1ccccc1Cl | 6360 |
| COc1ccccc1Cc1c(-c2ccc(Cl)cc2)nc2ccc(Cl)cn12 | 8280 |
| CN1OC[C@@H]2CN(C(=O)c3cccnc3)[C@H](c3ccc(N4CCCCC4)cc3)C[C@@H]21 | 4430 |
| Cc1c(C#N)c2ncn(CC#N)c(=O)c2n1-c1ccccc1 | 2670 |
| COc1ccc(-c2csc(C(O)c3cccc(Cl)c3)n2)cn1 (stereo not drawn) | 3880 |
| O=C(CC[C@H]1O[C@@H](n2ccc(=O)[nH]c2=O)[C@H](O)[C@@H]1O)N[C@H](Cc1ccccc1)C(=O)NCc1ccco1 | 4020 |
| Cc1ccccc1-n1c(C)cc(/C=C2\NC(=O)NC2=O)c1C | 17400 (active) |
| Cc1cc(-c2ccccc2)nc(N2CCC(C(=O)NC34CC5CC(CC(C5)C3)C4)CC2)n1 | 3890 |
| COc1ccc(NC(=O)COC(=O)c2n[nH]c3ccccc23)c(OC)c1 | 5180 |
| Cc1cccc(N(CC(=O)N2CCOCC2)S(C)(=O)=O)c1 | 8740 |
| Cc1ccccc1CS(=O)(=O)CC1(O)CCN(C(=O)c2cccc(C(F)(F)F)c2)CC1 | 20100 (active) |
| CCCCN1C(=O)C(CC(=O)NCc2cccs2)CC(C(=O)N2CCCCCC2)=C1C (stereo not drawn) | 5770 |
